Results on 18 molecules are retold here after article PMC5540273 (PLoS ONE, 2017).

The structures appear in SMILES notation. Several values for one entry are separate records, joined by “and”; a condition that tells them apart may be missing. Equal values may be shown once. Read-outs that look alike come from different tables or passages of the source.

One test relates to CDK4. The settings on record: n = 1.
The subject of the next test is CDK5. The settings on record: concentration: 1 μM, replicates: in singlicate; n = 1.
In another test the test system is CDK7. Particulars: n = 1.
Another test deals with CDK8. The settings on record: concentration: 1 μM, replicates: in singlicate; n = 1.
For a further test, the system named is CDK9. Particulars: n = 1.
Another test deals with CDKL1. Particulars: concentration: 1 μM, replicates: in singlicate; n = 1.
Another test concerns CDKL2. Particulars: n = 1.
The next test has as its system CDKL3. The settings on record: concentration: 1 μM, replicates: in singlicate; n = 1.
For a further test, the system named is CDKL5. Particulars: concentration: 1 μM, replicates: in singlicate; n = 1.
A further test deals with CHEK1. The settings on record: n = 1.
Setting [1] is: concentration: 1 μM, replicates: in singlicate.
Setting [2] is: concentration: 1 μM,replicates: in singlicate, 1 µM.
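Further: KINOMEscan kinase panel screen.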

On to `C[C@@H]1CCCCN1c1cc(-c2ccc3c(N)n[nH]c3c2)nc(N)n1` [GSK2258759], for which the “%Inh” value worked out at 21% with CDK4 (setting [1]); 0% in the test with CDK5; 0% in the test on CDK7 (setting [1]); 20% with CDK8; 0% in the test on CDK9 (setting [1]); 6% in the test with CDKL1. The “%Inh” value in the test with CDKL2 (setting [1]) turned out to be 6%; in the test with CDKL3, 0%; in the test on CDKL5, 0%; with CHEK1 (setting [1]), 0%.
For the molecule `CSc1nn2c(=O)cc(N3CCOCC3)nc2n1Cc1cccc(C(F)(F)F)c1C` [GSK2363608], the “%Inh” value with CDK4 (setting [2]) is 15% and 0%; in the test on CDK5 it was 0%; in the test on CDK7 (setting [2]), 7% and 0%; with CDK8, 0%; in the test with CDK9 (setting [2]), 7% and 0%; with CDKL1 it was 0%. Moreover, the “%Inh” value is 17% and 30% in the test on CDKL2 (setting [2]); 0% in the test on CDKL3; 0% in the test with CDKL5; 4% and 11% in the test with CHEK1 (setting [2]).
With `Nc1nc(-c2nccs2)c(-c2ccnc3ccccc23)s1` [GW693542], the “%Inh” value is 15% with CDK4 (setting [1]); 0% with CDK5; 0% with CDK7 (setting [1]); 14% in the test on CDK8; 0% in the test on CDK9 (setting [1]); 0% with CDKL1. For the same molecule, the “%Inh” value with CDKL2 (setting [1]) is given as 26%; in the test with CDKL3 it was 0%; with CDKL5, 4%; in the test on CHEK1 (setting [1]), 5%.
As for `Fc1cccc(COc2nnc(-c3ccc4c(c3)CCO4)o2)c1`, the “%Inh” value in the test with CDK4 (setting [1]) was found to be 0%; in the test on CDK5, 0%; in the test with CDK7 (setting [1]), 9%; in the test on CDK8, 19%; in the test with CDK9 (setting [1]) it was 0%; in the test on CDKL1 it was 0%. Besides, the “%Inh” value was found to be 9% in the test with CDKL2 (setting [1]), 9% with CDKL3, 0% in the test with CDKL5 and 0% in the test on CHEK1 (setting [1]).
As for `Cc1cc(N2Cc3ccccc3C2)nc(Nc2ccc(S(=O)(=O)N3CCOCC3)cc2)n1.Cl` [GSK1669917], the “%Inh” value in the test on CDK4 (setting [1]) is given as 0%; in the test with CDK5, 0%; with CDK7 (setting [1]) it was 0%; with CDK8, 33%; with CDK9 (setting [1]), 0%; with CDKL1, 0%. In addition, the “%Inh” value in the test with CDKL2 (setting [1]) amounted to 0%; in the test with CDKL3, 0%; with CDKL5, 6%; in the test on CHEK1 (setting [1]) it was 0%.
With `COc1cc2ncn(-c3cc(OCC4CCCO4)c(C(N)=O)s3)c2cc1OC` (stereo not drawn) [GSK204607], the “%Inh” value is reported as 13% in the test on CDK4 (setting [1]); 0% in the test with CDK5; 4% with CDK7 (setting [1]); 32% in the test with CDK8; 0% with CDK9 (setting [1]); 11% in the test with CDKL1. The “%Inh” value with CDKL2 (setting [1]) stood at 1%; with CDKL3 it was 0%; in the test with CDKL5, 0%; with CHEK1 (setting [1]) it was 0%.
`COC(=O)c1c(-c2ccccc2)c2cc(OC)ccc2c(=O)n1Cc1ccccc1`: the “%Inh” value with CDK4 (setting [1]) is listed as 0%; with CDK5, 11%; in the test on CDK7 (setting [1]) it was 15%; in the test on CDK8, 7%; with CDK9 (setting [1]), 9%; in the test on CDKL1 it was 3%. For the same molecule, the “%Inh” value is recorded as 13% with CDKL2 (setting [1]), 12% in the test with CDKL3, 0% with CDKL5 and 0% with CHEK1 (setting [1]).
For `Cc1cccc(-c2cc(Nc3ccncc3)c3ccccc3n2)n1` [GSK223675], the “%Inh” value in the test on CDK4 (setting [1]) came out at 0%; with CDK5, 0%; with CDK7 (setting [1]), 0%; with CDK8 it was 0%; with CDK9 (setting [1]), 4%; in the test with CDKL1 it was 0%. Further, the “%Inh” value in the test on CDKL2 (setting [1]) is listed as 5%; in the test with CDKL3, 0%; in the test with CDKL5 it was 1%; in the test with CHEK1 (setting [1]), 0%.
Regarding `Cn1ccc2ncnc(Oc3cccc(C(=O)Nc4ccccc4)c3)c21`, the “%Inh” value in the test with CDK4 (setting [1]) came to 0%; with CDK5, 16%; in the test on CDK7 (setting [1]), 4%; in the test on CDK8, 22%; in the test with CDK9 (setting [1]), 1%; in the test with CDKL1, 0%. For the same molecule, the “%Inh” value turned out to be 13% with CDKL2 (setting [1]), 0% in the test with CDKL3, 0% with CDKL5 and 0% in the test with CHEK1 (setting [1]).
Turning to `COc1cc(Nc2nccc(N3CCC(NC(=O)Nc4cc(C)ccc4C)C3)n2)cc(OC)c1OC` (stereo not drawn) [GSK1379762], the “%Inh” value was found to be 0% with CDK4 (setting [1]); 0% with CDK5; 0% with CDK7 (setting [1]); 20% in the test with CDK8; 0% in the test with CDK9 (setting [1]); 0% in the test with CDKL1. Further, the “%Inh” value was found to be 41% in the test with CDKL2 (setting [1]), 0% in the test on CDKL3, 7% with CDKL5 and 25% with CHEK1 (setting [1]).
For `COc1cccc(-c2cc(-c3c[nH]nc3-c3ccccn3)ccn2)c1` [GW680338], the “%Inh” value turned out to be 31% with CDK4 (setting [1]); 0% with CDK5; 0% in the test with CDK7 (setting [1]); 44% in the test on CDK8; 0% with CDK9 (setting [1]); 0% in the test on CDKL1. The “%Inh” value in the test with CDKL2 (setting [1]) came to 0%; in the test with CDKL3, 23%; with CDKL5, 0%; with CHEK1 (setting [1]), 0%.
As to `Cl.O=C(Nc1cccc(-c2nn3ncccc3c2-c2ccnc(Nc3cccnc3)n2)c1)c1c(F)cccc1F` [GSK312879], the “%Inh” value with CDK4 (setting [1]) was found to be 0%; in the test on CDK5, 0%; in the test with CDK7 (setting [1]), 0%; in the test with CDK8, 0%; with CDK9 (setting [1]), 0%; with CDKL1 it was 1%. In addition, the “%Inh” value in the test with CDKL2 (setting [1]) is 19%; with CDKL3 it was 0%; in the test with CDKL5, 0%; with CHEK1 (setting [1]), 12%.
On to `Fc1cc(Cl)ccc1Nc1ccnc2cc(-c3ccc(CN4CCCCC4)o3)ccc12` [GW560116], for which the “%Inh” value in the test on CDK4 (setting [1]) worked out at 35%; with CDK5 it was 0%; in the test on CDK7 (setting [1]) it was 0%; in the test on CDK8, 28%; in the test on CDK9 (setting [1]), 0%; in the test with CDKL1 it was 0%. The “%Inh” value stood at 2% in the test with CDKL2 (setting [1]), 0% in the test on CDKL3, 0% in the test with CDKL5 and 0% in the test on CHEK1 (setting [1]).
In the case of `Cc1ccc(NC(=O)Nc2cccc(Cl)c2)cc1-c1ccc(C(=O)Nc2ccncc2)cc1` [GSK1398468], the “%Inh” value with CDK4 (setting [1]) is reported as 0%; in the test with CDK5, 0%; in the test on CDK7 (setting [1]) it was 0%; in the test on CDK8, 0%; in the test with CDK9 (setting [1]) it was 0%; in the test on CDKL1 it was 13%. Further, the “%Inh” value with CDKL2 (setting [1]) is 52%; in the test on CDKL3, 0%; in the test with CDKL5 it was 0%; in the test on CHEK1 (setting [1]) it was 0%.
On to `COc1ccc(C2=C(Nc3cccc(C(=O)O)c3)C(=O)NC2=O)cc1` [SB-390765], for which the “%Inh” value in the test with CDK4 (setting [1]) is listed as 51%; in the test on CDK5 it was 16%; with CDK7 (setting [1]) it was 3%; in the test on CDK8 it was 0%; in the test with CDK9 (setting [1]), 1%; with CDKL1, 0%. The “%Inh” value in the test with CDKL2 (setting [1]) was found to be 37%; in the test with CDKL3, 0%; in the test with CDKL5, 13%; in the test on CHEK1 (setting [1]), 0%.
As for `NC(=O)c1nnc2ccccc2c1N`, the “%Inh” value in the test with CDK4 (setting [1]) is 0%; with CDK5, 0%; with CDK7 (setting [1]) it was 14%; in the test with CDK8 it was 26%; in the test with CDK9 (setting [1]), 15%; with CDKL1, 44%. The “%Inh” value with CDKL2 (setting [1]) turned out to be 1%; in the test with CDKL3, 17%; in the test with CDKL5, 9%; in the test on CHEK1 (setting [1]), 0%.
On to `Cc1cccc(-c2nc(Nc3ccc4[nH]ncc4c3)c3ccccc3n2)n1` [GW857175], for which the “%Inh” value was 0% in the test with CDK4 (setting [1]); 3% with CDK5; 8% in the test on CDK7 (setting [1]); 0% in the test on CDK8; 0% in the test on CDK9 (setting [1]); 0% in the test on CDKL1. For the same molecule, the “%Inh” value with CDKL2 (setting [1]) is 7%; in the test with CDKL3 it was 4%; in the test with CDKL5, 18%; in the test on CHEK1 (setting [1]), 4%.
Consider `CN(C)CCN(C)C(=O)c1cc(-c2ccncc2)c(-c2ccc(Cl)c(O)c2)o1.Cl.Cl` [SB-710397], for which the “%Inh” value was 0% in the test with CDK4 (setting [1]); 0% in the test on CDK5; 0% in the test on CDK7 (setting [1]); 37% with CDK8; 0% in the test with CDK9 (setting [1]); 0% with CDKL1. Moreover, the “%Inh” value with CDKL2 (setting [1]) came to 20%; in the test with CDKL3 it was 0%; in the test on CDKL5, 2%; with CHEK1 (setting [1]) it was 9%.
